Screening data from PubChem.
IL1B secr inh: qHTS for Inhibitors of Inflammasome Signaling: IL-1-beta AlphaLISA Primary Screen; THP-1 LPS/ATP IL-1B secretion, AlphaLISA, 16 h; hits give low values; activity change, % at 57.5 µM; hit rate 4.7% among 360,000; AID 743279, 2014; in the data active means activity change below about -50%; inconclusive means mostly about -30% to -49%; further: on the % scale 0 is the no-effect control and ±100 the full control effect
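Secreted IL-1B measured by AlphaLISA bead assay after 16 h compound exposure of THP-1 cells; compounds (final up to 57.5 uM) added 1 h before LPS (250 ng/mL) and ATP (1.25 mM) stimulation; lower signal means less secretion.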
Giardia kill: Small Molecules that selectively kill Giardia lamblia: qHTS | hit rate 0.15% among 340,000 | Giardia lamblia trophozoite viability | activity change, % at 7.66 µM, hits read low; in the data active means activity change below about -80%; inconclusive means between about -30% and that limit;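 further: parasites exposed to compound for two days anaerobically before the ATP read; on the % scale 0 is the no-effect control and ±100 the full control effect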
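Viability, read as ATP luminescence: trophozoites at 100 cells/well, compound added, 48 hrs anaerobic at 37 deg C, then 15-30 min room-temperature development before reading.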
Vif-A3G inh: qHTS for Inhibitors of Vif-A3G Interactions: qHTS; hit rate 0.076% among 410,000; DNA dC->dU-editing enzyme APOBEC-3G (Homo sapiens), Q9HC16; HeLa A3G-eYFP + Vif (tagged APOBEC3G with the HIV-1 protein that degrades it), YFP fluorescence, overnight; Potency, µM (doses to about 46.1 µM), for the others: top-dose activity, negative = active, actives largely listed as inhibitors; further: potency means the concentration at half of the fitted maximal effect; on the % scale 0 is the no-effect control and ±100 the full control effect; nearly all actives have a fitted effect of over 60% in size
Target sequence (Q9HC16 whole entry, looked up): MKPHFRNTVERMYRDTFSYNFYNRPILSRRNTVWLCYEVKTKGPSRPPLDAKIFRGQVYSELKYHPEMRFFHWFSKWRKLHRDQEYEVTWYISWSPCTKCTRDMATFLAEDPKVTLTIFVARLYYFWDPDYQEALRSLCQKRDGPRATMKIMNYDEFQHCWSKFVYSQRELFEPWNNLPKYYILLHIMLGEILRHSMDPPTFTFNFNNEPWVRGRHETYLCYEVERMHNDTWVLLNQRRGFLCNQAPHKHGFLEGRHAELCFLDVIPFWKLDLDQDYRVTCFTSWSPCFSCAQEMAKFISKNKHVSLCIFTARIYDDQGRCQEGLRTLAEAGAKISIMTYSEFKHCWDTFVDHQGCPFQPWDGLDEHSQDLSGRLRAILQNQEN
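Read-out is eYFP fluorescence (Ex 488/Em 500-530) from Vif-expressing HeLa A3G-eYFP cells; more signal means A3G escaped Vif-mediated degradation. Cells plated overnight, compound pinned in, incubated overnight at 37 deg C.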
Vif-A3F inh: qHTS for Inhibitors of Vif-A3F Interactions: qHTS. Potency, µM (titrated, usually from 46.1 µM), without a hit: at the highest dose activity, negative = active. HeLa A3F-eYFP + Vif (tagged APOBEC3F with the HIV-1 protein that degrades it), YFP fluorescence increase. hit rate 0.2% among 390,000; further: potency means the concentration at half of the fitted maximal effect; % of control where 0% means no effect; nearly all actives have a fitted effect of over 65% in size
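HeLa cells stably expressing A3F-eYFP plus Vif, plated and incubated overnight at 37 deg C, then exposed to compounds overnight at 37 deg C. Blocked degradation read as raised yellow fluorescence (Ex 488/Em 500-530).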
MCF10A rereplic: A quantitative high throughput screen for small molecules that induce DNA re-replication in MCF 10a normal breast cells | MCF 10A DNA re-replication, Hoechst nuclear intensity, 48 h | Potency, µM (doses to about 46.1 µM), without a hit: at the top dose activity, positive = re-replication, most hits filed as activators | hit rate 2.9% among 350,000 | AID 624296, 2012; further: potency means the concentration at half of the fitted maximal effect; % of control where 0% means no effect; nearly all actives have a fitted effect of over 50% in size
SW480 rerep: A quantitative high throughput screen for small molecules that induce DNA re-replication in SW480 colon adenocarcinoma cells. SW480 DNA re-replication, Hoechst DNA content imaging, 48 h. Potency, µM (top dose mostly 46.1 µM), inactives show at the highest dose re-replication activation, hits mostly activators. hit rate 1.8% among 340,000. AID 624297, 2012; further: potency means the concentration at half of the fitted maximal effect; % of control where 0% means no effect; nearly all actives have a fitted effect of over 55% in size
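First, 250 cells per well were seeded. Next, compound or vehicle (23 nL) was pinned in, plates sat 48 hr at 37 C. Finally Hoechst was added for 40 min before fluorescence scanning.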
Active calls of the source: *; ? = inconclusive; . = no result given; [ ] = another dose, or the depositor's remark. Compounds with a hit are over-represented: about 6.9% of the library has one in this group of screens. Unless noted, the call rests on the fitted dose curve; in most records, active means well fitted curve in the direction sought with a large enough effect; inconclusive means small, poorly fitted or top-dose-only effect, or another doubt; inactive means no such curve, though single readings can be large; an effect the other way counts as inactive or inconclusive.

SMILES	IL1B secr inh	Giardia kill	Vif-A3G inh	Vif-A3F inh	MCF10A rereplic	SW480 rerep
Cc1nc2ccccc2n1CCc1nc2c3ccccc3nc(SCc3cccc(F)c3)n2n1	.	.	-2.0%	1.1%	.	.
CCN(CC)c1ccc2ccc(=O)oc2c1	51.1	-14.9	-6.6%	-7.5%	?	18.4µM*
COc1ccccc1CNC(=O)Cc1csc(NC(=O)Nc2ccccc2OC)n1	1.6	23.3	-12.4%	-20.5%	?	1.7%
CCOC(=O)c1noc2ncnc(Nc3cccc(OC)c3)c12	.	.	5.6%	1.1%	.	.
CCOc1ccc(CCNC(=O)CCc2c(C)nc3c(-c4ccccc4)c(C)nn3c2C)cc1OCC	.	.	-4.1%	-9.4%	.	.
CN(C)CCNc1ncnc2c1sc1nc(-c3ccccc3)c3c(c12)CCCC3	-75.8*	-11.9	-0.4%	6.2%	?	3.9%
CC(=O)N1CCN(c2ccc(NC(=O)C(c3ccccc3)c3ccccc3)cc2)CC1	-57.9*	-15.6	0.7%	7.3%	13.3%	-6.7%[1.84 µM]
CC(C)(C)Nc1nc2nonc2nc1NC(C)(C)C	-68.0*	-6.5	0.4%	-10.3%	17.2%	16.5%
O=C1NC[C@H](Cc2ccc(O)cc2)N(C[C@@H]2CCCN2C[C@H](Cc2ccccc2)N2C[C@H](Cc3ccc(O)cc3)N(CC3CCCCCC3)C(=O)C2=O)C1=O	-56.0*	.	.	.	.	.
Cn1c(C(=O)N(Cc2ccccc2)Cc2cccs2)cc2sccc21	12.9	4.7	0.0%	-11.5%	16.4µM*	14.2%
COc1ccc(OC)c(-n2nnnc2SCC(=O)NCCc2ccccc2)c1	-9.1	-8.4	-4.9%	0.1%	5.8µM*	7.31µM*
COc1cccc(NC(=O)c2sc3nc(C)c(C(=O)Nc4ccc(C)cc4C)c(-c4ccc(C)o4)c3c2N)c1	.	.	-1.7%	?	.	.
O=C(O)c1c(-c2ccc(Cl)cc2)cn2ccccc12	1.4	-10.3	-1.1%	4.3%	?	18.4µM*
CCOC(=O)C(C(=O)OCC)N(C#N)c1nc(C)cc(C)n1	-4.3	3.4	1.9%	-7.9%	-3.7%	0.6%
CN1CCN(CC(O)COC(c2ccc(Cl)cc2)c2ccc(Cl)cc2)CC1 (configuration not stated)	-21.8	-16.1	0.3%	?	20.6µM*	19.2%
COc1ccc2c(c1)c(=O)c(C(=O)c1ccc(C)cc1)cn2Cc1ccccc1F	.	.	-25.5%	2.2%	.	.
CCOC(=O)c1c(NC(=O)c2cc3n(n2)C(C(F)(F)F)CC(c2ccccc2)N3)sc(C)c1C (configuration not stated)	9.0	-1.4	1.4%	-15.5%	22.3%	16.4µM*
Cc1ccc(C)n1-c1ccc(C(=O)Nc2ccccc2F)cc1	-86.9*	13.3	-1.3%	4.6%	3.8%	?
COc1ccc(C(=O)Nc2ncnc3nc[nH]c23)cc1	.	.	-0.2%	.	.	.
COCCNc1ccc(-c2nc(-c3ccccn3)no2)cc1[N+](=O)[O-]	.	.	-1.0%	-12.4%	.	.
COc1cc2ccccc2cc1C(=O)NC1CCC(C)CC1 (configuration not stated)	-51.1*	5.1	0.7%	-3.0%	13.8%	-5.7%
CSc1nc(N2CCOCC2)nc2ccc(C)cc12	-14.8	5.9	-5.1%	-4.4%	20.6µM*	?
Cc1cc(C)cc(NC(=O)CSc2oc(-c3cccs3)nc2S(=O)(=O)c2ccccc2)c1	.	.	-9.7%	1.7%	.	.
CCN(CC)c1ccc(/C=N/N=C(N)N)c(O)c1	0.0	5.1	?	?	4.11µM*	16.4µM*
CC(C)(C)NC(=S)Nc1cccc(C(F)(F)F)c1	-90.4*	-7.8	3.7%	-25.0%	?	5.5%
SMILES	IL1B secr inh	Giardia kill	Vif-A3G inh	Vif-A3F inh	MCF10A rereplic	SW480 rerep
COc1ccccc1NC(=O)Cn1c(SCC(=O)NCc2ccccc2)nc2ccccc21	.	.	-2.0%	0.0%	.	.
COc1ccc(Nc2nc(-c3ccc(OC)cc3)cs2)cc1	?	8.7	3.0%	4.3%	-6.9%	-2.2%
CCN(CC(=O)Nc1ccccc1OC)C(=O)c1cc(-c2ccccc2)nn1-c1ccccc1	-10.4	8.2	-14.2%	-2.7%	?	?
Cc1cc(C)c2cc(CN(Cc3ccco3)C(=O)NCc3ccccc3)c(=O)[nH]c2c1	-58.2*	5.0	-0.5%	0.0%	?	?
N=c1c2c(ncn1CCN1CCOCC1)Oc1cc(O)ccc1C2c1ccccc1 (configuration not stated)	-75.0*	9.8	-6.6%	0.9%	23.1%	-19.1%
COc1ccc(-c2csc(=NCCO)n2-c2ccccc2)cc1	-74.2*	-4.2	-0.1%	-0.7%	?	-5.2%
CCCCC(=O)NC(c1ccc([N+](=O)[O-])cc1)c1c(O)ccc2ccccc12 (configuration not stated)	-59.7*	?	-11.9%	?	?	?
COc1ccccc1NC(=O)Cc1noc(CSc2nnc(C)n2C)n1	-11.0	-14.8	-0.5%	0.7%	0.651µM*	2.2%
CCn1c(SC(C)C(=O)Nc2ccc(C)cc2)nnc1-c1ccccc1 (configuration not stated)	.	.	-1.5%	.	.	.
O=C(CC[C@H]1O[C@@H](n2ccc(=O)[nH]c2=O)[C@H](O)[C@@H]1O)N[C@H](Cc1ccccc1)C(=O)NCCCc1ccccc1	17.5	.	0.6%	.	.	.
O=C(Nc1cccc(C(F)(F)F)c1)c1cc(CN2CCOCC2)on1	.	.	-4.4%	0.6%	.	.
COC(=O)c1c(NC(=O)COc2cc(C)c(Cl)c(C)c2)sc2c1CCCC2	.	.	2.0%	1.6%	.	.
Cc1ccccc1C(=O)N/N=C/c1ccccn1	14.3	-13.7	-6.4%	-0.6%	9.3%	?
COc1ccc(NC(=O)c2cc(-c3cc(Cl)ccc3C)n[nH]2)cc1OC	-51.5*	.	-15.1%	.	.	.
O=c1[nH][nH]c(-c2ccccc2O)c1C(C[N+](=O)[O-])c1ccc(Br)cc1 (configuration not stated)	?	18.8	?	5.0%	?	?
O=S(=O)(CCN1CCOCC1)c1ccc(Cl)cc1	-14.5	-2.1	-5.4%	-4.5%	-2.5%	1.6%
O=C(CN1CCN(Cc2ccccc2Cl)C1=O)NCc1ccccc1Cl	.	.	0.8%	1.0%	.	.
COc1ccc(-n2nc(C(=O)Nc3cc(C)ccn3)c3c4ccccc4n(C)c3c2=O)cc1Cl	.	.	-3.2%	0.8%	.	.
